SMILES strings stand for the structures. Out of some 53,000 compounds screened, about 900 (1.7%) showed an effect of 50% or more. Only a selection was taken, and strong results are over-represented in it overall.

The test system of this experiment is Mycobacterium tuberculosis. The experiment can be described thus: Cornell - Phenotypic assay to identify agents that inhibit growth of Mycobacterium tuberculosis. Also noted: scale not given: direction of the effect not stated beside the values. In kind it is functional. The conditions noted are these: 10 mM as filed; unlikely as a test dose.
With `COc1ccc(CC(=O)NCCCc2nnc3nc(C)cc(C)n23)cc1`, the “Percent Effect” value is recorded as -52.99%.

Consider `COc1ccc(NC(=O)Cn2nc(C)c(C)cc2=O)cc1Cl`, for which the “Percent Effect” value is listed as 14.09%.

For the compound `CCc1nc(C2CCCN2C(=O)c2csc(COC)n2)no1` (stereo not drawn), the “Percent Effect” value is listed as -20.84%.

In the case of `COc1cccc(C(=O)Nc2n[nH]c(C3CCCO3)n2)c1` (stereo not drawn), the “Percent Effect” value came out at 12.47%.

For `COc1ccc(CNC(=O)CNc2cc3c(cc2Cl)OCCCO3)cc1`, the “Percent Effect” value is listed as 53.68%.

Turning to `Cc1cccc(-c2ccc(C(=O)N3CCN(C(C)C)CC3)c(=O)[nH]2)c1`, the “Percent Effect” value is given as 26.41%.

Regarding `CC(C)Cc1cc(NC(=O)c2ccccc2F)n(C)n1`, the “Percent Effect” value is 11%.

Take `CC(C)Nc1nc(N2CCCC2)nc2c1CN(C(C)C)CC2`: the “Percent Effect” value was 61.73%.

`O=C(Nc1ccccc1)c1ccc(NCc2nccs2)nn1`: the “Percent Effect” value amounted to 40.64%.

For the compound `CC(C)NC(=O)N1CCCn2cnc(CO)c2C1.O=C(O)C(F)(F)F`, the “Percent Effect” value is on record as 25.62%.

In the case of `Cc1nc(-c2cccc(N3CCC(N4CCCC4)CC3)c2)cs1`, the “Percent Effect” value is 50.87%.

With `N#Cc1ccc(S(=O)(=O)N2CC(CC(=O)O)c3ccccc32)cc1` (stereo not drawn), the “Percent Effect” value was 19.47%.

Take `O=c1n(Cc2ccc(F)cc2)nc2ncccn12`: the “Percent Effect” value is -16.62%.

Regarding `CNC(=O)c1cn[nH]c1C1CCN(Cc2ccccc2F)C1` (stereo not drawn), the “Percent Effect” value stood at -6.719%.

In the case of `CCc1nc(C(=O)N2CCN(C)CC2)nn1-c1ccccc1Cl`, the “Percent Effect” value is -21.83%.

Turning to `Cc1ccc(C(=O)NS(=O)(=O)c2ccc3c(c2)OCCCO3)o1`, the “Percent Effect” value came out at -1.542%.

Take `CNC(=O)c1sc2ccccc2c1C1CCN(c2cc(C)nc(C)n2)C1` (stereo not drawn): the “Percent Effect” value amounted to -31.24%.

Turning to `Cc1ccc(CNCc2cccc(NC(=O)CCN3CCOCC3)c2)s1`, the “Percent Effect” value is recorded as 14.02%.

As to `CN(C)CC1CN(c2cnc3ccccc3n2)CCO1` (stereo not drawn), the “Percent Effect” value is given as -10.68%.

Consider `CC(C)(C)n1ncc(NCc2ccccc2)c(Cl)c1=O`, for which the “Percent Effect” value is -56.94%.

For the compound `O=C(Nc1ccc(Br)cc1F)c1ccc(N2CCOCC2)nn1`, the “Percent Effect” value is given as -1.334%.

For `CN(CC(=O)NCc1ccccn1)C1CCCN(c2cccnn2)C1` (stereo not drawn), the “Percent Effect” value is -22.52%.

Turning to `CCS(=O)(=O)CC(=O)Nc1cc(-c2cccc(F)c2F)n[nH]1`, the “Percent Effect” value was determined as 15.94%.

In the case of `COCC1CCN(c2nc(C(C)(C)C)nc3c2cnn3C)C1` (stereo not drawn), the “Percent Effect” value is reported as 57.26%.

Turning to `N#Cc1cccc(OCCN2CCNC(=O)C2c2cccs2)c1` (stereo not drawn), the “Percent Effect” value is given as 15.41%.

`CCc1noc(C(C)N2CCN(c3ccc(C#N)cn3)CC2)n1` (stereo not drawn): the “Percent Effect” value came out at -10.8%.

On to `CC(=O)N1CCN(Cc2ccc(OCc3nccn3C)cc2)CC1`, for which the “Percent Effect” value is reported as -16.77%.

With `CCC(C)(C)n1nnnc1C(c1cccs1)N1CCc2ccccc21` (stereo not drawn), the “Percent Effect” value came to 26.96%.

As for `O=C(COCC1CC1)Nc1cc(-c2ccc(Br)s2)n[nH]1`, the “Percent Effect” value worked out at 108.2%.

Take `Cc1cnn(C2CCCN(C(=O)CCCc3ccccn3)C2)c1` (stereo not drawn): the “Percent Effect” value is recorded as 2.711%.

As for `Cc1ccoc1C(=O)NC1CCN(Cc2ccccc2C#N)CC1`, the “Percent Effect” value is -4.356%.

Take `Cc1noc(C)c1CN(Cc1cccs1)C1CCS(=O)(=O)C1` (stereo not drawn): the “Percent Effect” value was found to be -24.86%.

For the compound `O=C(O)CC(O)(CC(=O)O)C(=O)O.c1ccc([C@@H]2CN(Cc3ccncc3)C[C@H]2c2cc[nH]n2)cc1`, the “Percent Effect” value is 17.96%.

On to `Cc1cccc(OCc2ccc(C(=O)N3N=CCC3(O)C(F)(F)F)o2)c1` (stereo not drawn), for which the “Percent Effect” value is 29.06%.

Take `c1ccc(-c2cc(CN3C[C@H]4CC[C@H]3C4)on2)cc1`: the “Percent Effect” value amounted to 18.4%.

With `CCCN1CCc2nc(N3CCOCC3)nc(NC(C)C)c2C1`, the “Percent Effect” value is on record as 29.26%.

On to `CN1CCCN(c2nc(C3CCCC3)nc3c2cnn3C)CC1`, for which the “Percent Effect” value came out at 65.73%.

For `COc1ccc(NC(=O)Cn2c(=O)nc(N)c3cc(C)sc32)cc1`, the “Percent Effect” value is on record as 0.3474%.

`CCOc1ccc(NC(=O)N2CCOC(C(N)=O)C2)cc1C` (stereo not drawn): the “Percent Effect” value stood at -10.8%.

`NC(=O)CCSc1n[nH]c(-c2ccc3c(c2)CCC3)n1`: the “Percent Effect” value is listed as 8.887%.

`O=C(C[S+]([O-])Cc1csc(C2CCCC2)n1)Nc1ccccc1` (stereo not drawn): the “Percent Effect” value is on record as 105.1%.

As to `CCCc1nc(N2CCC(C)CC2)c2c(n1)c(C)nn2CC`, the “Percent Effect” value was 17.45%.

In the case of `COCCN1C(=O)CC(N2CCN(c3ccc(F)cc3)CC2)C1=O` (stereo not drawn), the “Percent Effect” value is on record as 4.981%.

On to `Cc1nn(C)cc1-c1cc(C(F)(F)F)nc(NC2CCCCC2)n1`, for which the “Percent Effect” value is recorded as 22.2%.

For the compound `CNC(=O)c1cccc(CC2COCCN(Cc3ccsc3)C2)n1` (stereo not drawn), the “Percent Effect” value was -5.574%.

Regarding `COc1cccc(CN2CCCC(Cn3nc(C)nc3C)C2)c1` (stereo not drawn), the “Percent Effect” value amounted to 16.57%.

Take `Cc1nn(CC(C)C)c(N(C)C)c1CNCc1ccccc1CO`: the “Percent Effect” value came out at 17.46%.

Turning to `O=S(=O)(Nc1cnc(N2CCOCC2)nc1)c1cccc(F)c1`, the “Percent Effect” value was 17.36%.

Take `Cc1cc(-c2ccc(=O)n(CCNC(=O)C3CCCCC3)n2)c(C)o1`: the “Percent Effect” value stood at 6.455%.

As to `CN(C)c1cc(C2CCCN(S(=O)(=O)C3CCCC3)C2)ccn1` (stereo not drawn), the “Percent Effect” value stood at 15.85%.

In the case of `CCN(Cc1nc(Cc2ccccc2)no1)C1CC1`, the “Percent Effect” value is given as -4.646%.

For the compound `CS(=O)(=O)N1CCCC12CCCN(S(=O)(=O)c1cc(F)cc(F)c1)C2` (stereo not drawn), the “Percent Effect” value is reported as 2.906%.

As for `Cc1csc(N2CCCN(C(=O)c3csc(C)n3)CC2)n1`, the “Percent Effect” value is 20.78%.

As to `Cc1c(CN2CCCCC2)c(O)n(CCO)c(=O)c1C#N`, the “Percent Effect” value was 38.65%.

Consider `O=C(C[C@@H]1COC[C@H]2CN(Cc3ccccn3)C[C@@H]12)N1CCOCC1.O=C(O)C(F)(F)F.O=C(O)C(F)(F)F`, for which the “Percent Effect” value came out at 6.339%.

In the case of `Nc1cc(N2CCOCC(Cc3ccc4[nH]ccc4c3)C2)ncn1` (stereo not drawn), the “Percent Effect” value is on record as 103.2%.

In the case of `Cc1cc(-c2cnc(N3CCC(O)CC3)nc2-c2cccnc2C)on1`, the “Percent Effect” value is given as -33.62%.

`Fc1ccccc1CN1CCCN(c2ccc3cc[nH]c3n2)CC1`: the “Percent Effect” value amounted to 55.73%.

Turning to `Cc1nn(C)cc1-c1cc(C(=O)NCC(C)(C)c2cccc(F)c2)n[nH]1`, the “Percent Effect” value was found to be 26.97%.

`Cc1nc(O)cc(C2(C)CCCNC2)n1.Cl` (stereo not drawn): the “Percent Effect” value is given as 37.37%.

On to `O=C1NCC2(CCCN(C(=O)CCn3cnc4ccccc43)CC2)O1` (stereo not drawn), for which the “Percent Effect” value was determined as -0.9742%.

Consider `CC(C)(C)C(=O)NCCC(=O)NC(C)(C)c1ccc2c(c1)OCO2`, for which the “Percent Effect” value came out at 11.96%.

Consider `Cc1ccc(N2N=C(C(N)=O)S(=O)(=O)c3cccnc32)cc1`, for which the “Percent Effect” value was 106.9%.

With `Cc1nn2c(N3CCC(O)CC3)cc(-c3ccccc3)nc2c1C`, the “Percent Effect” value came out at 72.96%.

For the compound `NC(CC1CCCC1)c1ccc(Oc2ccccc2)cc1` (stereo not drawn), the “Percent Effect” value is listed as 105%.

For `COC(=O)C(NC(=O)COC1CCCC1)c1cc(F)ccc1F` (stereo not drawn), the “Percent Effect” value turned out to be 63.8%.

`CCCC1c2cccn2CCN1C(=O)Cn1cnc2sc(C)cc2c1=O` (stereo not drawn): the “Percent Effect” value was determined as 53.74%.

`Cc1ccc(C2CSCCN2C(=O)c2cccs2)o1` (stereo not drawn): the “Percent Effect” value was found to be -1.514%.

Consider `O=S(=O)(Nc1cnc(N2CCCC2)nc1)c1ccc(C(F)(F)F)cc1`, for which the “Percent Effect” value was 101.9%.

As to `Cc1nc(Nc2cnccn2)cc(C2CCN(CCO)C2)n1.O=CO` (stereo not drawn), the “Percent Effect” value worked out at -24.26%.

Regarding `CCC(=O)N1CCC(c2nc(N3CCCC3)ncc2S(C)(=O)=O)CC1`, the “Percent Effect” value stood at -19.63%.

With `CCN1CCCC(O)(c2nc(C)c(CCOc3ccccc3Cl)s2)CC1` (stereo not drawn), the “Percent Effect” value is given as 12.65%.

As to `Cn1cc(CN2CC[C@H](O)[C@@H](n3ccc(=O)[nH]c3=O)CC2)cn1`, the “Percent Effect” value is -40.44%.

Regarding `Cl.Cl.O=C1NC2(CCNCC2)CC1c1ccncc1` (stereo not drawn), the “Percent Effect” value was -12.16%.

With `CC(C)c1nc(N2CCN3CCCC3C2)c2cnn(C)c2n1` (stereo not drawn), the “Percent Effect” value came to 62.47%.

Turning to `O=C(CCc1ccsc1)Nc1cccnc1N1CCCC1`, the “Percent Effect” value is 8.029%.

For `Cc1cc(C)c2[nH]c(=O)c(CN3CCCC4(C3)CN(C)C(=O)O4)cc2c1` (stereo not drawn), the “Percent Effect” value was determined as 65.13%.

In the case of `COCCOc1ccc(NC(=O)N(CCO)C2CC2)cn1`, the “Percent Effect” value worked out at 5.522%.

Take `CN(CCn1nc2ccccn2c1=O)CC(=O)NC1CC1`: the “Percent Effect” value was -0.7088%.

Take `Cc1ncsc1-c1nnc(C2CCCN2C(=O)Cn2cccn2)o1` (stereo not drawn): the “Percent Effect” value stood at -1.275%.

On to `CSCCC(NC(N)=O)C(=O)NCc1c(C)nn(-c2ccccc2)c1C` (stereo not drawn), for which the “Percent Effect” value is -4.034%.

In the case of `CCn1cc2c(n1)C(COC)CN(Cc1ccccn1)C2` (stereo not drawn), the “Percent Effect” value was 96.31%.

`Cc1cn2nc(Sc3nnnn3C)sc2n1`: the “Percent Effect” value was -10.32%.

Regarding `CN(C)c1ncc(CN2CCC(O)(c3ccccc3F)CC2)cn1.O=C(O)CC(O)(CC(=O)O)C(=O)O`, the “Percent Effect” value was 6.266%.

In the case of `O=C(O)C(F)(F)F.O=C(O)C(F)(F)F.O=C(O)C(F)(F)F.c1cnc(NC[C@H]2OC[C@@H]3CCN(Cc4cccnc4)C[C@@H]32)nc1`, the “Percent Effect” value came to 43.57%.

As to `Cc1ccccc1CCCN1CCS(=O)(=O)CC1C` (stereo not drawn), the “Percent Effect” value amounted to 46.6%.

Take `Fc1ccc(OC2CCN(CCn3cncn3)CC2)cc1`: the “Percent Effect” value was 21.61%.

On to `O=C(NCCCn1ccnc1)N1CCN(c2cccs2)CC1`, for which the “Percent Effect” value was found to be 78.28%.

As for `COCCNS(=O)(=O)c1ccc(CNc2ncccc2C#N)cc1`, the “Percent Effect” value amounted to 9.617%.

For the compound `CC(Cn1cccn1)NCc1nc(-c2ccc3c(c2)OCO3)no1` (stereo not drawn), the “Percent Effect” value amounted to 3.313%.

Turning to `Cc1cc(C2CCCCN2C(=O)c2ccsc2)nc2nccn12` (stereo not drawn), the “Percent Effect” value was -13.93%.

As for `OCCc1cc(C2CCCN2c2ncccn2)n[nH]1` (stereo not drawn), the “Percent Effect” value was 5.746%.

Take `O=C(NCCc1csc(-c2cccnc2)n1)c1cnn2c1CCCC2`: the “Percent Effect” value is -3.716%.

In the case of `CCNC(=O)N1CCC(=Cc2ccccc2)CC1`, the “Percent Effect” value is on record as 31.8%.

Consider `CS(=O)(=O)N1CCN(c2ccnc(N3CCCC3)n2)CC1`, for which the “Percent Effect” value was 7.415%.

Turning to `Cc1ccc(-c2cc(CS(=O)(=O)NC3CCCNC3=O)on2)cc1` (stereo not drawn), the “Percent Effect” value is listed as -20.71%.

As to `CCOc1cccc2c1OCC(C(=O)NS(=O)(=O)c1c(C)noc1C)=C2`, the “Percent Effect” value came to 106%.

Turning to `CCC(CN1CCCC1)NC(=O)C1(c2ccc(F)cc2)CC1` (stereo not drawn), the “Percent Effect” value is recorded as 38.36%.

On to `Cc1cc(=O)[nH]c(NC2CCN(S(=O)(=O)c3ccccc3)CC2)n1`, for which the “Percent Effect” value stood at 26.85%.

Regarding `O=C1COc2cc(C(=O)NS(=O)(=O)c3ccc(F)c(F)c3)ccc2N1`, the “Percent Effect” value turned out to be -19.76%.

As to `O=C(O)C(F)(F)F.O=C1Nc2ccccc2C12CCN(Cc1nccs1)CC2`, the “Percent Effect” value is recorded as -8.416%.

As for `Cc1nc(Nc2nnc(C)s2)cc(C2CCCN2c2ccncc2)n1` (stereo not drawn), the “Percent Effect” value is recorded as -13.84%.

Take `COc1ccc(C(=O)NC2CC2)c(OC)c1`: the “Percent Effect” value was 29.69%.

These data come from ChEMBL document CHEMBL3988442, “University of Dundee, Small-Polar-MMV Screening Library” (2021).
